Data on twelve sequences can be found in article PMC5700166.

Common to all, as to test: protein-binding microarray (PBM); PBM: ~300 nM protein, 6 mM HEPES pH 7.8, 80 mM KCl, 0.5 mM EDTA, 0.5 mM EGTA, 6% glycerol, 35 ng/ul poly-dIdC, 1% milk, 1 h, room temperature; Ap Aiptasia and Nv Nematostella (sea anemones) / Co Capsaspora / Aq Amphimedon (sponge) / Dm Drosophila / Hu human; RHD is the Rel homology domain; high values mean tight binding
Holding throughout (details): dsDNA, one strand shown

One assay has as its target T1, GST-Ap-NF-kB RHD (Exaiptasia pallida (Aiptasia), UniProt A0A913YAJ5 2-422).
T1 sequence: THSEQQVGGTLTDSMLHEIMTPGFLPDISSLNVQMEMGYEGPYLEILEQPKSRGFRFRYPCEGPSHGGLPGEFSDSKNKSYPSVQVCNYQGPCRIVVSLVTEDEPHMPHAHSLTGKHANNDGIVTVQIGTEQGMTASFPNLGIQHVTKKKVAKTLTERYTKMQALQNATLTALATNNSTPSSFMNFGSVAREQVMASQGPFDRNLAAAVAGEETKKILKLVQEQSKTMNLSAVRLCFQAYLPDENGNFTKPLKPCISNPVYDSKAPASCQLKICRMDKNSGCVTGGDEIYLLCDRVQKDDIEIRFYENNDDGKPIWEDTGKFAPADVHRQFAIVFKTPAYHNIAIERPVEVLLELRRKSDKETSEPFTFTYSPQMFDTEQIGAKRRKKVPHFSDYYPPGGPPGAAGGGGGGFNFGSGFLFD

In assay [1] the target is T2, GST-Nv-NF-kB (Cys allele) (Nematostella vectensis, UniProt E5G601 2-411).
T2 sequence: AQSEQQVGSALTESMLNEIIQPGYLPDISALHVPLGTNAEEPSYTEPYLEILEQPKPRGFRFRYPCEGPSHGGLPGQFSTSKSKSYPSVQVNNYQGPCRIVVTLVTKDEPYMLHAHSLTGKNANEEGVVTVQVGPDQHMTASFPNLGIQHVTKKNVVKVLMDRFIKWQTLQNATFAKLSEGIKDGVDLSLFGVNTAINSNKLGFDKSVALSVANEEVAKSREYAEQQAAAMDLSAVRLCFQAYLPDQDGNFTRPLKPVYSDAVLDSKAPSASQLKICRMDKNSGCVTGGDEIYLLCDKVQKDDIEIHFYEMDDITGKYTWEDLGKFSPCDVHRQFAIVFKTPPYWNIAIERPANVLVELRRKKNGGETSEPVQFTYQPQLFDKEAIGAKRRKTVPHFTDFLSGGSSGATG

Assay [2] concerns the target T3, GST-Nv-NF-kB (Ser allele) (Nematostella vectensis, UniProt A7UNT2 2-411).
T3 sequence: T2 sequence with Q21R, C66S, S207N, E215Q, V217A, E225K, A268E, D399E

The next assay concerns the target T4, GST-Co-NF-kB (Capsaspora owczarzaki, UniProt F1ARL5 200-546).
T4 sequence: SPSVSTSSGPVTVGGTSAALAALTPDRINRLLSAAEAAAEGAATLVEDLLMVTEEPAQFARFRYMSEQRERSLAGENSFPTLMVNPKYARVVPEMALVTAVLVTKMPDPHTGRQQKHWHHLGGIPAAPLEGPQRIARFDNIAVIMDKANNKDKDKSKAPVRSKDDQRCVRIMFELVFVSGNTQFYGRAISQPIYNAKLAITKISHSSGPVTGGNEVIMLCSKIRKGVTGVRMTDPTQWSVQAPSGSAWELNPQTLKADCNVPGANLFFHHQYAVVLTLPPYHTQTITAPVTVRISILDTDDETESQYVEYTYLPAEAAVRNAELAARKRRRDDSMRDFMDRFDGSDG

The next assay deals with T5, GST-Dm-Relish (Drosophila melanogaster, UniProt Q94527 99-473).
T5 sequence: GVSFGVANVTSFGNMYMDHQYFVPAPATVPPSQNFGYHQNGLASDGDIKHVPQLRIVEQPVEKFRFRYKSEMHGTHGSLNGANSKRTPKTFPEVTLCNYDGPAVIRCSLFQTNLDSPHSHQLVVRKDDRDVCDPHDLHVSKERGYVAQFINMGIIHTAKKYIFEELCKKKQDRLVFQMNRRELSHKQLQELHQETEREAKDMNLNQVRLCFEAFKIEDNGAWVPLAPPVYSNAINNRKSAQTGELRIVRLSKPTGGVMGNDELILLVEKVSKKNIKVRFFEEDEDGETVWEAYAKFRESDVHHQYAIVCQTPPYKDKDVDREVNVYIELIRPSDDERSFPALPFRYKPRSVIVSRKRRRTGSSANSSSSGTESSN

A further assay concerns the target T6, GST-Aq-NF-kB (Amphimedon queenslandica, UniProt A9Y5G7 2-389).
T6 sequence: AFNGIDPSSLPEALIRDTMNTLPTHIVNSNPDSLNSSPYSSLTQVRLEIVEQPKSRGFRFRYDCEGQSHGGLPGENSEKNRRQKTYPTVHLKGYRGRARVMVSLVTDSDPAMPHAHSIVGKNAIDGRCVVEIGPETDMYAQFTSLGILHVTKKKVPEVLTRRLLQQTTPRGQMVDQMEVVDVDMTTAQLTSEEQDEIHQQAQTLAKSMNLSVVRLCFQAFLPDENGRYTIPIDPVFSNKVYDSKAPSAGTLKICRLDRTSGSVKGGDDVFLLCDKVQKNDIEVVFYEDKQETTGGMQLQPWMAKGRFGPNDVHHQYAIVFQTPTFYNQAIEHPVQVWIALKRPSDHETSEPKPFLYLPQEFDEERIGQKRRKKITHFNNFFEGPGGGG

Substitutions are numbered along the chain they refer to.

As to “CCGATTAACATCACTCTTTCCCCTGATGTTAATCGGGTCTTGATTCGCTTGACGCTGCTG”, the binding signal with GST-Ap-NF-kB RHD came to 4.86 z-score; in assay [1], 5.44 z-score; in assay [2], 7.19 z-score; in the assay with GST-Co-NF-kB it was 6.1 z-score; with GST-Dm-Relish, 1.95 z-score; with GST-Aq-NF-kB it was 4.18 z-score.
As for “CCGATTAACATCAAACTTTTCCCTGATGTTAATCGGGTCTTGATTCGCTTGACGCTGCTG”, the binding signal in the assay with GST-Ap-NF-kB RHD is 3.37 z-score; in assay [1], 5.66 z-score; in assay [2] it was 6.83 z-score; in the assay with GST-Co-NF-kB it was 4.78 z-score; with GST-Dm-Relish, 1.45 z-score; with GST-Aq-NF-kB it was 4.63 z-score.
As to “CCGATTAACATCACCTATTCCCCTGATGTTAATCGGGTCTTGATTCGCTTGACGCTGCTG”, the binding signal with GST-Ap-NF-kB RHD worked out at 5.73 z-score; in assay [1], 5.93 z-score; in assay [2], 7.28 z-score; with GST-Co-NF-kB it was 5.72 z-score; with GST-Dm-Relish it was 2.23 z-score; with GST-Aq-NF-kB it was 4.27 z-score.
For “CCGATTAACATCAAGGGAAAATATGATGTTAATCGGGTCTTGATTCGCTTGACGCTGCTG”, the binding signal is 3.77 z-score in the assay with GST-Ap-NF-kB RHD; 7.5 z-score in assay [1]; 8.19 z-score in assay [2]; 4.43 z-score with GST-Co-NF-kB; 1.66 z-score with GST-Dm-Relish; 4.44 z-score in the assay with GST-Aq-NF-kB.
Take “CCGATTAACATCAGGGGGGGGCATGATGTTAATCGGGTCTTGATTCGCTTGACGCTGCTG”: the binding signal came to 4.94 z-score in the assay with GST-Ap-NF-kB RHD; 4.84 z-score in assay [1]; 4.15 z-score in assay [2]; 4.65 z-score in the assay with GST-Co-NF-kB; 3.78 z-score in the assay with GST-Dm-Relish; 3.82 z-score in the assay with GST-Aq-NF-kB.
Regarding “CCGATTAACATCAGGGAAACTACTGATGTTAATCGGGTCTTGATTCGCTTGACGCTGCTG”, the binding signal with GST-Ap-NF-kB RHD amounted to 3.54 z-score; in assay [1] it was 4.2 z-score; in assay [2], 4.47 z-score; with GST-Co-NF-kB, 3.89 z-score; with GST-Dm-Relish it was 5.85 z-score; with GST-Aq-NF-kB, 5.64 z-score.
Turning to “CCGATTAACATCAATAGTTCCCCTGATGTTAATCGGGTCTTGATTCGCTTGACGCTGCTG”, the binding signal with GST-Ap-NF-kB RHD turned out to be 6.43 z-score; in assay [1], 6.96 z-score; in assay [2] it was 8.51 z-score; in the assay with GST-Co-NF-kB, 7.79 z-score; in the assay with GST-Dm-Relish, 6.77 z-score; in the assay with GST-Aq-NF-kB, 5.01 z-score.
As to “CCGATTAACATCAGGGGAACTCATGATGTTAATCGGGTCTTGATTCGCTTGACGCTGCTG”, the binding signal came out at 6.56 z-score in the assay with GST-Ap-NF-kB RHD; 6.78 z-score in assay [1]; 7.59 z-score in assay [2]; 5.3 z-score with GST-Co-NF-kB; 6.03 z-score with GST-Dm-Relish; 4.88 z-score with GST-Aq-NF-kB.
On to “CCGATTAACATCATTAGGGAAAATGATGTTAATCGGGTCTTGATTCGCTTGACGCTGCTG”, for which the binding signal in the assay with GST-Ap-NF-kB RHD is 3.51 z-score; in assay [1] it was 6.08 z-score; in assay [2], 7.94 z-score; in the assay with GST-Co-NF-kB, 2.21 z-score; with GST-Dm-Relish, 1.55 z-score; in the assay with GST-Aq-NF-kB it was 4.53 z-score.
With “CCGATTAACATCACTATTTTCCCTGATGTTAATCGGGTCTTGATTCGCTTGACGCTGCTG”, the binding signal was found to be 3.72 z-score with GST-Ap-NF-kB RHD; 4.96 z-score in assay [1]; 6.91 z-score in assay [2]; 5.27 z-score in the assay with GST-Co-NF-kB; 1.52 z-score with GST-Dm-Relish; 3.51 z-score with GST-Aq-NF-kB.
Take “CCGATTAACATCAATAAATTCCCTGATGTTAATCGGGTCTTGATTCGCTTGACGCTGCTG”: the binding signal with GST-Ap-NF-kB RHD came to 4.18 z-score; in assay [1], 7.04 z-score; in assay [2] it was 7.28 z-score; in the assay with GST-Co-NF-kB it was 4.25 z-score; with GST-Dm-Relish, 5.85 z-score; with GST-Aq-NF-kB, 5.34 z-score.
“CCGATTAACATCAGGGGAATGGATGATGTTAATCGGGTCTTGATTCGCTTGACGCTGCTG”: the binding signal came out at 5.2 z-score with GST-Ap-NF-kB RHD; 5.95 z-score in assay [1]; 7.13 z-score in assay [2]; 3.65 z-score in the assay with GST-Co-NF-kB; 1.71 z-score in the assay with GST-Dm-Relish; 4.07 z-score with GST-Aq-NF-kB.
